From PubChem BioAssay (NCATS)
Records with an inconclusive call do not appear. Calls of active or inactive are those of the source. The call rests on the fitted dose curve; in most records, active means well fitted curve in the direction sought with a large enough effect; inconclusive means small, poorly fitted or top-dose-only effect, or another doubt; inactive means no such curve, though single readings can be large; an effect the other way counts as inactive or inconclusive.

Legend:
[1] = qHTS for Hypoxia signaling pathway (HIF-1) agonists against the NCATS CANVASS Library (AID 1347375); settings: HRE-bla ME-180 cells, HIF-1 beta-lactamase reporter, 17 h; series mostly up to 38.3 µM
Method in brief: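 Read-out: beta-lactamase FRET (CCF4-AM, ex 405, em 460 and 530 nm) after 2 h at room temperature. ME-180 cells stably carrying HRE-bla were treated 17 h at 37C with compounds in an 11-point concentration series.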

[2] = 10-beta competent E. coli microbial cell viability qHTS against the NCATS CANVASS Library (AID 1347376); settings: E. coli 10-beta viability, BacTiter-Glo ATP luminescence, overnight; series mostly up to 46.1 µM
Method in brief: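 Luminescence from BacTiter-Glo ATP detection served as the viability read-out; bacteria (0.2 OD) had been incubated overnight at 37C with pin-transferred compounds at 11 concentrations.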

[3] = DH5-alpha competent E. coli microbial cell viability qHTS against the NCATS CANVASS Library (AID 1347377); settings: BacTiter-Glo ATP luminescence, overnight; series mostly up to 46.1 µM
Excerpt: Natural products and their derivatives continue to be wellsprings of nascent therapeutic potential. However, many laboratories have limited resources for biological evaluation, leaving their previously isolated or synthesized compounds largely or completely untested. To address this issue, the Canvass library of natural products was assembled (https://tripod.nih.gov/canvass), in collaboration with academic and industry researchers, for quantitative high-throughput screening (qHTS) across a diverse set of cell-based and biochemical assays. […] The library was formatted into 1536-well plates and evaluated in 50 qHTS (in an 11-pnt concentration series) bioassays with broad scope of disease-relevant mechanisms. The resulting data set from 50 different assays was then systematically analyzed to identify overall trends and specific natural products with interesting biological activities. […] The BacTiter-Glo microbial cell viability assay is a homogeneous method for determining the number of viable bacterial cells in culture based on quantitation of the ATP present. […] The homogeneous assay procedure involves adding a single reagent (BacTiter-GloTM Reagent) directly to bacterial cells in medium and measuring luminescence. […]

[4] = qHTS for H2AX Agonists against the NCATS CANVASS Library (AID 1347378); settings: CHO-K1 H2AX phosphorylation, HTRF TR-FRET, 3 h; series mostly up to 76.9 µM
Method in brief: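 Phospho-H2AX (S139) in CHO-K1 lysates measured by HTRF, reported as 665/615 nm emission ratio after 24 hr antibody incubation at room temperature. Cells were first treated with a compound series for 3 hr at 37C (0.76% DMSO final).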

[5] = qHTS for Inflammasome Signaling Inhibitors: IL-1-beta AlphaLISA screen against the NCATS CANVASS Library (AID 1347379); settings: THP-1 LPS/ATP, IL-1B AlphaLISA secretion, 16 h; series mostly up to 57.5 µM;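 further: human THP-1 cells primed with LPS then triggered with ATP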
Method in brief: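 THP-1, 1 hr compound pre-incubation, then LPS 250 ng/mL + ATP 1.25 mM (final); 16 hr total with compound; IL-1B AlphaLISA, ex 680/em 615 nm; 11-point qHTS, up to 57.5 uM final.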

[6] = Inflammasome Signaling qHTS Counterscreen: IL-1-beta AlphaLISA counterscreen against the NCATS CANVASS Library (AID 1347381); settings: Purified IL-1beta AlphaLISA signal interference counterscreen; series mostly up to 57.5 µM;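 further: cell-free check with purified IL-1β in medium and no THP-1 cells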
Excerpt: Natural products and their derivatives continue to be wellsprings of nascent therapeutic potential. However, many laboratories have limited resources for biological evaluation, leaving their previously isolated or synthesized compounds largely or completely untested. To address this issue, the Canvass library of natural products was assembled (https://tripod.nih.gov/canvass), in collaboration with academic and industry researchers, for quantitative high-throughput screening (qHTS) across a diverse set of cell-based and biochemical assays. The pure (>85% purity by liquid chromatography/mass spectrometry [LC/MS]) Canvass library of 346 natural products were submitted by 45 academic laboratories and companies around the world. We collected pure natural products to circumvent deconvolution and structure elucidation due to time and resource limitations. The library was formatted into 1536-well plates and evaluated in 50 qHTS (in an 11-pnt concentration series) bioassays with broad scope of disease-relevant mechanisms. The resulting data set from 50 different assays was then systematically analyzed to identify overall trends and specific natural products with interesting biological activities. […]
IL-1-beta-counterscreen qHTS protocol: 1. […] The AlphaLISA signal was read by the EnVision plate reader (PerkinElmer) using a 680 nm excitation and 615 nm emission filters.

[7] = Cytotoxicity qHTS for assessment of Hepg2 cells membrane integrity screened against the NCATS CANVASS Library (AID 1347387); settings: HepG2 LDH release (CytoTox-ONE) fluorescence, 5 h; series mostly up to 46.1 µM
Method in brief: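 LDH release read by fluorescence (560 nm ex/590 nm em) after CytoTox-ONE addition and 10 min RT; signal tracks lysed cells. HepG2, 2000 cells/well, plated overnight; compound 5 hr, 37C, 5% CO2, final 0.59 nM - 46 uM, 11 points.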

[8] = qHTS for Activators of p53 Stress Response Pathway screened against the NCATS CANVASS Library (AID 1347388); settings: p53RE-bla HCT-116, beta-lactamase reporter, 16 h; series mostly up to 46.1 µM
Method in brief: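 p53RE-bla HCT-116 cells (4000/well) were pre-incubated for 5 h, then treated with compound (11 points) for 16 h at 37C. After 2 h with CCF4, the 460/530 nm ratio gave reporter activation; CellTiter-Glo measured viability.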

[9] = qHTS assay for small molecule disruptors of mitochondrial membrane potential screened against the NCATS CANVASS Library (AID 1347389); settings: HepG2 mitochondrial membrane potential, m-MPI red/green ratio, 1.5 h; series mostly up to 46.1 µM; further: nearly all actives have a fitted effect of over 60% in size
Method in brief: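 Red/green fluorescence ratio read-out: J-aggregates ex 540/em 590 nm, monomers ex 490/em 535 nm. HepG2, 1 hr compound treatment, then 30 min Mito-MPS dye at 37C. 11-pt qHTS concentration series.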

[10] = qHTS for Antimalaria activity screened against the NCATS CANVASS Library (AID 1347380);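 further: Plasmodium falciparum strain Dd2 asexual parasites grown in red blood cells; nearly all actives have a fitted effect of over 40% in size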; settings: P. falciparum Dd2 growth, SYBR Green fluorescence, 72 h; series mostly up to 28.7 µM
Method in brief: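 SYBR Green fluorescence (ex 485, em 535 nm) read after saponin/Triton lysis and 18 h further incubation; Dd2 asexual blood-stage parasites, 72 h compound exposure, 11-pt concentration series, 2.5% hematocrit, 0.3% parasitemia.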

Measured: outcome

C/C=C/C=C/C(CC(=O)O)Nc1ccc(C=O)cc1 (configuration not stated)
not listed: [10]
inactive: all other assays above

CC1=C2C(=O)O[C@@H](c3ccoc3)[C@]2(C)CCC1
not listed: [1] | [9]
inactive: all other assays above
